Reference: the emibetuzumab library of Makowski et al. (2022)
This is one part of the list. No count for the full screen is at hand.

B1: VH:VL chains; a variant is named by its letters at X, in order (parent)
chain 1: QVQLVQSGAEVKKPGASVKVSCKASGYTFTDYXMHWVRQAPGQGLEWMGXVNPNXXXTTYNQKFEGRVTMTTDTSTSTAYMELRSLRSDDTAVYYCARXNXLDXWGQGTTVTVSS
chain 2: DIQMTQSPSSLSASVGDRVTITCSVSSSVSSIYLHWYQQKPGKAPKLLIYSTSNLASGVPSRFSGSGSGTDFTLTISSLQPEDFATYYCQVYSGYPLTFGGGTKVEIK

Variants of: B1
Experiment: yeast display scFab, FACS + sequencing
Details: with MET
Outline: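 Heavy-chain CDR mutant scFab yeast surface library, enriched by two magnetic rounds on HGFR-Fc-coated Protein A beads and then by FACS. Cells were labelled with 1 nM HGFR-Fc in PBSB with 1% milk and anti-Myc for 3 h at room temperature, and the top 50% antigen-positive cells were gated. Round-3 sorted and input populations were deep sequenced in two replicates. Antigen binding call: positive if a sequence occurred in both antigen-positive samples, negative if it occurred only in input.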

Variant | antigen binding call
VEGGGAGV | no binding
DAGGADGV | no binding
FRGRGASD | binds
FAGRGYSD | no binding
FRKGDASD | no binding
DGGKNAVA | no binding
VAGTGASD | no binding
FRGRSSLA | binds
FRTRSSLA | binds
VEGEDAGA | no binding
FRRGSSGA | binds
YRRGSSGA | binds
YRRGGSGA | binds
YTRGGSGA | no binding
DAKEGSSA | no binding
DGGKNDVV | no binding
VEGTSAGD | no binding
FRGRDYAA | no binding
YRTRGAGA | binds
FRTRGAAA | binds
FTTRGAVA | no binding
YTTRGAGA | no binding
FRTRDAAA | binds

Variant | antigen binding call
FRTRGVGA | no binding
YRTRSAAA | binds
VRTRGDGA | no binding
SEARSDAS | no binding
DKEGGDVD | no binding
DATGGDGS | no binding
SKGRSDAV | no binding
SETGNVWF | no binding
VRTRGYLA | no binding
YATRGAAA | no binding
YRTRGAAA | binds
YRTRGAWA | binds
YRTRGALA | binds
VTGTGAVY | no binding
VGRGNSGD | no binding
YGRGNSGD | binds
YKRGGSGD | binds
DGRGNSGD | no binding
YEGTGSGD | no binding
YKRRNSGD | no binding
YKRGSSGD | binds
STGGGDGV | no binding
STAGSASD | no binding

Variant | antigen binding call
YRRGSSLS | binds
YRRGGSLS | binds
DARGGSLS | no binding
YEGTGSLS | no binding
YRRGSALS | binds
VKGASDGA | no binding
VTRGDSGA | no binding
VTRGASGA | no binding
YKRGSDGA | binds
YKRGSFGA | no binding
VKRGSSGA | binds
YKEKGDGA | no binding
YKRGSSGA | binds
DAGGGSSD | no binding
SETTDAGV | no binding
STKRSFWA | no binding
YRGESAVD | binds
YKGKDSVD | no binding
YRGKDSVD | binds
YRGTGSVD | binds
VTGTGSVD | no binding
DTGTGSVD | no binding
YRGEASVD | binds

Variant | antigen binding call
DAEKDSGA | no binding
VTKESAAV | no binding
YRGGTSVD | binds
YRGKSSVD | binds
YGGKNSVD | no binding
YRGKASVD | binds
DEGGTSVD | no binding
YRTKAAVD | binds
VTGTSDVA | no binding
VTGGDDWF | no binding
DREGDYLY | no binding
VTGGDSVD | no binding
YTGGDSVD | binds
YTGGDSVA | no binding
YAGAAAVD | no binding
YRGKAAVD | binds
DAGTDAGD | no binding
DRAGDDLA | no binding
YRTGDSSA | binds
YRTGDSAA | binds
YRAGDSSA | binds
DRAGDSSA | no binding
SAAGGAAD chain 1 L45S | no binding

Variant | antigen binding call
DTREGDVY | no binding
VKERGDGV | no binding
FARENFLA chain 1 V51A | no binding
VAKADDWF | no binding
YRTRSAWD | binds
YAGRAAWD | no binding
YRTRAAWD | binds
YRGRSAWD | binds
YRTRSAGD | binds
YGTRSAAD | no binding
SEEEGDWV | no binding
AKEADDVA | no binding
YTGTSDLV | no binding
VTTKSDSV | no binding
VTTRADVA | no binding
VRRRGAGD | binds
VEKEGAGD | no binding
VEEEGAGD | no binding
FRRRGSGD | binds
VRRRGSGD | binds
VGGGGDGS | no binding
DTTGGDGV | no binding
SEKKSAGA | no binding

Variant | antigen binding call
YRGGDAAF | binds
YRAGGAAF | binds
YRGKGAAF | binds
YGARGAAF | no binding
YRGGGAAF | binds
YEGGGDWF | no binding
VKGKGAAF | no binding
FAGGGDAV | no binding
VRERGDAA | no binding
VRAGGDAV | binds
VRGGGDAA | no binding
VRAGDDAV | no binding
VRAGGDAA | binds
VRTKADAV | no binding
YRRGDAAF | binds
YRRGGAGF | binds
YRKGGAWF | binds
YRRESAGF | binds
DRRGDDVF | no binding
VAEKDDGS | no binding
